Assay results from ChEMBL document CHEMBL3988442, “University of Dundee, Small-Polar-MMV Screening Library” (2021).
About 13,000 (27%) of roughly 48,000 compounds showed an effect of 50% or more. The list shows a part of the results.

tested on: Wolbachia pipientis; test: Anti-Wolbachia Cell-Based Screen; assay type: functional; design: scale not given: in the data most compounds retested in dose-response had high values; conditions: 5 µM

SMILES | Percent Effect [%]
Cc1ccc(CN(C)C(=O)CN2CCCC2Cn2cncn2)cc1 (stereo not drawn) | -14.18
O=C(O)C(F)(F)F.O=C(c1cnccn1)N1CCc2ncnc(-c3cccnc3)c2CC1 | -7.804
N#Cc1ccc(OC[C@]23COC[C@H]2CN(c2ncccn2)C3)nc1 | 98.67
Cc1cccc(N(C)S(=O)(=O)c2cc(C(=O)O)cs2)c1 | 112.1
Cn1cc(S(=O)(=O)NC(CO)Cc2c[nH]c3ccccc23)cn1 (stereo not drawn) | -17.12
Cc1nn(CCn2ccnc2-c2cc3n(n2)CCCNC3)c(C)c1Cl | 1.548
Cc1cn(Cc2nc(CC(C)C)nn2-c2ccccn2)c(=O)[nH]c1=O | 5.875
CCC(=O)N1CCCN(C(=O)C2SCCc3sccc32)CC1 (stereo not drawn) | 13.84
Cc1cccc(CN2C[C@@H]3[C@@H](C(=O)NCC(C)C)CCS(=O)(=O)[C@@H]3C2)c1.O=C(O)C(F)(F)F | 114
Cc1ccc(C(F)(F)F)cc1NC(=O)C1CCCN1 (stereo not drawn) | 84.86
CC(C)N1CCCC1c1nc(N(C)C)ncc1I (stereo not drawn) | 51.47
O=C(NCC1OCCc2cn(CC3CCOCC3)nc21)c1ccsc1.O=C(O)C(F)(F)F (stereo not drawn) | -9.912
COc1nc2c(cc1C(=O)NCc1noc(Cc3cccs3)n1)CCC2 | -29.09
Cn1c(CN2CCN(c3cccnc3)CC2)cc2ccccc21 | 39.54
CNC(=O)c1cnc(/C=C/c2ccc(OC)c(O)c2)s1 | -1.59
CC(=O)NCC1CCCN(C(=O)Cc2c(C)noc2C)C1 (stereo not drawn) | 118.6
Cc1ncc(CN2CCN(c3ccc4nncn4n3)C(C)C2)s1 (stereo not drawn) | 100.4
O=C(NC1CCN(Cn2nc(-c3ccccc3)oc2=O)CC1)C1CC1 | 15.64
Cc1nn(C)c(Cl)c1C1CCCN1CC(=O)NCc1ccco1 (stereo not drawn) | 93.09
COc1cccc(C2CCCN2C(=O)c2cc3c(nc2OC)CCC3)c1 (stereo not drawn) | -14.5
CCN1CCN(c2nc(C(C)C)nc3c(C)nn(CC)c23)CC1 | -2.933
O=C(CN1CCN(c2ccnc3c(F)ccc(F)c23)CC1)N1CCCC1 | -6.623
CCN(c1ccc(C(=O)N2CCCC2c2cnn(C)c2)cn1)C(C)C (stereo not drawn) | 103.8
CCN(Cc1ccncc1)C(=O)C(C)n1ccnc1C(C)C (stereo not drawn) | 110.2
Nc1nc(N)c2c(n1)OC1(CCN(C(=O)CC3CCCCN3)CC1)C2 (stereo not drawn) | 102.3
Cc1nc(-c2cc(C(=O)O)co2)cs1 | 4.91

SMILES | Percent Effect [%]
COCCN1CCN(CCCS(=O)(=O)c2ccccc2)CC1C (stereo not drawn) | 8.957
CCNC(=O)N1CCC(OC)c2ccccc2N(CC(=O)NC)C(=O)C1 (stereo not drawn) | 67.66
Cc1ccc(C(=O)CN2C(=O)c3ccccc3CS2(=O)=O)c(C)c1 | -19.51
COc1cccc(CNC(=O)CC2CSc3nc(C)c(C)c(=O)n32)c1 (stereo not drawn) | 131.7
Cc1cccc2c1nc(CCO)n2-c1ccc(C(=O)N2CCCC2)o1 | 4.629
Cc1ccc(CN2CCc3ncnc(OC(C)C)c3CC2)s1.O=C(O)C(F)(F)F | -2.547
CCn1nc2c(cc1=O)CN(CC(=O)Nc1nccs1)CC2 | -22.28
COc1cccc2c1OCC(C(=O)N1CCC(NS(C)(=O)=O)CC1)C2 (stereo not drawn) | 16.61
CN(C)C1CCN(C(=O)c2n[nH]c3c2CCN(CC2CCC2)C3)CC1 | 111.2
Cc1ccc(CCN2CCCC23Cc2ccccc2CNC3=O)cc1 (stereo not drawn) | 109.3
CN(Cc1nnc(C2CC2)n1C)C1CCN(Cc2ccccc2F)C1 (stereo not drawn) | 2.374
CCCc1nn(C2CCCN(C(C)C)C2=O)c(=O)o1 (stereo not drawn) | -1.45
COCCCN1C(=O)CC[C@H]2CN(c3ccnc4ccccc34)CC[C@H]21 | -6.412
Cc1ccc(C(=O)N2CCN(Cc3nc(C(C)C)no3)CC2)c(=O)[nH]1 | -11.93
Cc1cc(C)n(C2CN(Cc3ccc(C(=O)N4CCCC4)cc3)C2)n1 | -4.233
CC(C)CN1CC(C(=O)N(C)CCc2cn[nH]c2)CC1=O (stereo not drawn) | -9.129
Cc1nsc(N2CCCN(C(=O)c3ccc4[nH]ccc4c3)CC2)n1 | -10.99
CCc1nnc(CN(C)c2nccc(N3CCCC(O)C3)n2)o1 (stereo not drawn) | 80.06
COCCN1C(=O)CCC12CCCN(c1ncc(F)cn1)CC2 (stereo not drawn) | -9.893
O=C(O)c1cc(-c2ccc3c(c2)OCO3)cc(S(=O)(=O)NC2CC2)c1 | 1.562
Cc1cc(C(=O)N2C[C@H]3CCC[C@@]3(CO)C2)c2ccc(F)cc2n1 | -33.96
CCC(C)NC(=O)Cn1ccc2sc(C)cc2c1=O (stereo not drawn) | 106.2
CCOCCCNC(=O)c1nn(CC)cc1Cl | 13.91
Cc1nc2n(n1)CC(NCCCc1nc(-c3cccs3)no1)CC2 (stereo not drawn) | -18.09
O=C(CSc1nnc[nH]1)NCc1sccc1Br | -6.223
CN(C)CC(=O)N1C[C@@H]2CC[C@H](Oc3ccccc3Cl)[C@@H]2C1 | -7.066

SMILES | Percent Effect [%]
CCN1CCC(CNCc2cc(OC)ccc2OC)C1 (stereo not drawn) | 4.75
COC(=O)N1CCCC(NC(=O)NCc2nc(C)cs2)C1 (stereo not drawn) | -5.295
CCC(=O)N1CCCC(c2cc(Nc3ncccn3)nc(C)n2)C1 (stereo not drawn) | -9.589
CCC1CN(C(=O)c2ccc(Cl)cc2O)CCN1C(C)C (stereo not drawn) | -0.08814
O=C(c1cc(CC2(NC3CCCCC3)COC2)no1)N1CCCCC1 | 6.649
CN1CCOC(C(=O)Nc2ccc3c(c2)nc(C(C)(C)C)n3C)C1 (stereo not drawn) | 1.099
CC(C)C(C)(O)CNC(=O)Nc1ccccn1 (stereo not drawn) | -16.52
Cc1cc(CN(C)C(=O)NC(C)c2nncn2C)no1 (stereo not drawn) | 1.763
Cc1ccc(C(=O)N2CCCN(C)c3ccc(F)cc32)o1 | 112.2
COc1ccc(C(=O)N2CCC(Oc3ccc(C)cc3)(C(=O)O)CC2)o1 | -8.575
O=C1CCC2(CCCN(C(=O)c3ccco3)CC2)N1 (stereo not drawn) | -12.15
CC(=O)Nc1ccc(Cl)c(C(=O)N(C)C(C)c2nccs2)c1 (stereo not drawn) | 18.16
O=C(CCN1CCCC1C1CCCCC1)N1CCc2sccc2C1 (stereo not drawn) | 3.149
CCCn1cc(C(=O)NC(CC(=O)O)c2ccco2)c(C)n1 (stereo not drawn) | -1.122
COc1ccc(F)c(CN2CCCC3(CCN(S(C)(=O)=O)C3)C2)c1 (stereo not drawn) | -4.467
CN(Cc1nccn1C)c1nccc(N2CCCC(O)C2)n1 (stereo not drawn) | 5.071
Cc1cccnc1NC(=O)NCc1ccc(N2CCNC(=O)C2)cc1 | -1.064
COCc1nc(CNC(=O)C(C)n2ccnc2C(C)C)no1 (stereo not drawn) | -16.22
Cc1cc(C)n2ncc(CN3CCC(n4cc(CCO)nn4)CC3)c2n1 | 4.389
c1ccc(N2CCN(Cc3cnc(C4CCCCO4)nc3)CC2)nc1 (stereo not drawn) | 112.3
CC(C)Oc1ccc(CN2CCCC(N3CCOCC3)C2)cc1CO (stereo not drawn) | -0.1551
CC1CCN(S(=O)(=O)N2C[C@H](c3ccccc3)[C@@H](N)C2)CC1 | -3.535
NC(=O)CCNC(=O)NCC1(c2ccccc2Cl)CCC1 | -8.555
CNC(=O)CN1CCN(C(=O)Nc2ccc(C)s2)CC1 | -4.084
NC(=O)NC(=O)CCN1CCCN(c2nccs2)CC1 | -3.66
O=C1CC[C@H]2CN(C3CCOCC3)CC[C@H]2N1CCC1=CCCCC1 | 14.62

SMILES | Percent Effect [%]
O=C(CN1CCCCC1)NCc1cccnc1-n1cnc2ccccc21 | -3.687
CN(C)CCN(C)C(=O)NC1CCC(Oc2ccccc2C#N)CC1 (stereo not drawn) | -10.57
CC1CCN(C)c2ccccc2N1C(=O)c1ccc(=O)n(C)n1 (stereo not drawn) | -12.65
O=C(c1ccc2c(c1)CCC2)N1CCn2ncnc2C1 | 98.73
Fc1ccc(N2CCCN(c3ccc(Cn4ccnc4)cn3)CC2)cc1 | 119.2
O=c1c2ccc(Cl)cc2ncn1CCCN1CCCCC1CO (stereo not drawn) | 62.54
CN(C(=O)c1ccncc1Cl)c1ccccc1S(C)(=O)=O | -0.2522
COCc1n[nH]c2c1CN(Cc1cccs1)C2.O=C(O)C(F)(F)F | 1.549
CCC(CC)c1nnc(NC(=O)NC(C)Cn2cccn2)s1 (stereo not drawn) | 102.8
COCC(=O)N(C)Cc1nc(N2CCCC2)ncc1-c1ccncc1.Cl | 87.58
Cc1noc(C)c1CN1CCC2(COCc3cnc(N(C)C)nc32)C1.O=C(O)C(F)(F)F (stereo not drawn) | -6.223
CC(C)c1ccc(-n2cc(O)c(C(=O)O)n2)cc1 | 3.312
CS(=O)(=O)N1C[C@@H]2CC[C@H](C1)N(C(=O)CCc1ccsc1)C2 | 10.69
Cc1c(C2CCCN(C(=O)c3ccncc3)C2)n2c(nc1=O)CCC2.Cl (stereo not drawn) | 99.59
CC(C)COC(C)C(=O)NCc1ccc(OC(C)C)nc1 (stereo not drawn) | 0.7864
Cc1cc(Br)oc1C(=O)N1CCC(N(C)C)CC1 | -50.6
Cc1nc2cc(C(=O)N(CCN(C)C)CCN(C)C)ccc2n1C | -1.95
CC(=O)NCC(=O)N1CCCC2(CCC(=O)N(CCc3c[nH]cn3)C2)C1 (stereo not drawn) | 7.336
O=C(CNCCn1cccn1)NCC1(c2ccccc2)CCOCC1 | 92.49
O=S(=O)(C1CC1)N1Cc2nccn2CC(Cn2cncn2)C1 (stereo not drawn) | 116.3
O=C(O)C(F)(F)F.c1ccc(OCc2noc3c2CN(c2ncccn2)CC3)nc1 | 2.544
O=C(O)C(F)(F)F.O=C(c1cocn1)N1CC[C@H]2OCC[C@@]2(COc2ncccc2F)C1 | 4.073
O=C(Cc1csc(N2CCNC2=O)n1)NC1(c2ccccc2)CCC1 | 3.065
CCOc1cccc(CNC(=O)CN2CCC3(CCOC3)C2)c1 (stereo not drawn) | -4.928
CCN1CCN(C2CCN(C(C(N)=O)c3ccc(F)cc3)CC2)C1=O (stereo not drawn) | -3.81
